Results on 38 compounds are retold here after the supplement of paper PMC4894684.

Counter-ions that a name gives are not always drawn. ± gives the standard deviation of the averaged measurements.

The experiment concerns Toxoplasma gondii RH (in HFF). Kind of experiment: parasite growth relative to the screen mean (all compounds = 100%); higher = less inhibition of parasite growth. To be noted: 5 µM; 72 h; oxygen 21 %. An outline of the steps:
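RH β-Gal–GFP Toxoplasma at MOI 1:5 was used to infect confluent human foreskin fibroblasts in 96-well plates within 2 h of pin-transferring compounds to 5 µM final. After 72 h at 21% O2, parasite number was determined by CPRG β-Gal assay against standard curves on the same plate. Growth is relative to the screen mean and averaged over two screens, with all compounds = 100%.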
As to `CCC(=O)NC1Cc2ccccc2C(c2ccccc2)C1` (stereo not drawn), the parasite growth came to 73.8 ± 18%.

In the case of `COc1cc2nc(N3CCN(C(=O)C4CCCO4)CC3)nc(N)c2cc1OC` (stereo not drawn) [Terazosin hydrochloride], the parasite growth worked out at 122 ± 12%. The same measure for `O=C(/C=C/c1c(C(=O)O)[nH]c2cc(Cl)cc(Cl)c12)Nc1ccccc1` [Gavestinel]: 114 ± 17%. Regarding `Cc1cc(C)c(S(=O)(=O)Nc2cccc(C(F)(F)F)c2)c(C)c1`, the parasite growth is 169 ± 30%.

Take `C[S+]([O-])c1ccc(-c2nc(-c3ccc(F)cc3)c(-c3ccncc3)[nH]2)cc1` (stereo not drawn): the parasite growth is 8.46 ± 12%. As for `N=C(N)NC(=O)c1nc(Cl)c(N)nc1N` [Amiloride hydrochloride], the figure is 102 ± 30%; as for `CC(Oc1ccc(O)cc1)(P(=O)(O)O)P(=O)(O)O`, 101 ± 21%; as for `COC(=O)c1sccc1S(=O)(=O)Nc1ccc(Nc2ccccc2)cc1OC`, 64 ± 25%. `Cc1cc(C)cc(C(=O)N(C)[C@H](Cc2ccc(-c3ccccc3)cc2)C(=O)N[C@@H](Cc2c[nH]c3ccccc23)C(=O)O)c1`: the parasite growth is 146 ± 20%.

The compound `O=C(O)CN1C(=O)c2cccc3cccc(c23)C1=O` [Alrestatin] had a parasite growth of 100 ± 26%. As for `CC(=O)N1CCN(c2ccc(OCC3COC(Cn4ccnc4)(c4ccc(Cl)cc4Cl)O3)cc2)CC1` (stereo not drawn) [Ketoconazole], the figure is 186 ± 29%; as for `CC(C)Oc1ccc2c(=O)c3cc(C(=O)O)ccc3oc2c1`, 81.9 ± 15%. The same measure for `CCCn1c(=O)c2[nH]c(-c3ccccc3)nc2n(CCC)c1=O` [1,3-Dipropyl-8-phenylxanthine]: 47 ± 7.9%; for `COc1cc2ncn(-c3cc(OCc4ccccc4C(F)(F)F)c(C(N)=O)s3)c2cc1OC`: 93.1 ± 20%. For the compound `c1ccc2nc(C3=NCCN3)cnc2c1` [BU 239 hydrochloride], the parasite growth stood at 102 ± 22%.

Regarding `CCC(CC)(CC(=O)Nc1cccc(/C=C/c2nc(C3CCC3)cs2)c1)C(=O)O` [Cinalukast], the parasite growth was found to be 115 ± 12%.

The compound `Cn1cc(/C=C2\C(=O)Nc3cccnc32)c2ccccc21` showed a parasite growth of 131 ± 5.3%. In turn, `CCn1c(=O)n(C2=C(CO)CN(CC3CCCCCCC3)CC2)c2ccccc21` returned a parasite growth of 174 ± 19%. In turn, `NC(=O)c1cccc(N)c1` [3-Aminobenzamide] came in with a parasite growth of 129 ± 30%. In turn, `N[C@@H]1CCN(O)C1=O` displayed a parasite growth of 97.4 ± 22%. The compound `Cc1sc(N)c(C(=O)c2cccc(C(F)(F)F)c2)c1C` showed a parasite growth of 141 ± 7.3%. As for `C[C@H](NC[C@H](O)CP(=O)(O)CC1CCCCC1)c1ccc(Cl)c(Cl)c1`, the figure is 129 ± 36%; as for `CCCCCCN(CCCCCC)C(=O)Cc1c(-c2ccc(F)cc2)[nH]c2ccccc12`, 151 ± 28%. `COc1ccc([C@H]2CNC(=O)C2)cc1OC1CCCC1` [(S)-(+)-Rolipram] returned a parasite growth of 116 ± 30%. Turning to `CN(C)CCC=C1c2ccccc2COc2ccccc21` [Doxepin hydrochloride], the parasite growth came out at 159 ± 36%. As for `O=[N+]([O-])c1cccc2c(Br)[nH]nc12` [3-Bromo-7-nitroindazole], the figure is 123 ± 5.8%; as for `COc1ccc(-c2nc(C(=O)N3CCN(C)CC3)sc2-c2ccc(OC)cc2)cc1`, 112 ± 21%; as for `N#C/C(=C\c1ccc(O)c(O)c1)C(=O)NCCCc1ccccc1`, 154 ± 16%. `CNC(=O)c1cc2c(cn1)[nH]c1ccccc12`: the parasite growth was found to be 124 ± 19%. For `CCOC(=O)C1=C[C@]2(CC)CCCN3CCc4c(n1c1ccccc41)[C@@H]32` [Vinpocetine], the parasite growth came out at 121 ± 10%.

In turn, `Cn1nnc2c(C(N)=O)ncn2c1=O` [Temozolomide] gave a parasite growth of 89.4 ± 4.9%. As for `COC(=O)C1=C(C)NC(C)=C(C(=O)OC)C1c1ccccc1[N+](=O)[O-]` [Nifedipine], the figure is 110 ± 36%. For the compound `O=c1oc(-c2ccc(C(F)(F)F)cc2)nn1Cc1cc(Cl)ccc1O`, the parasite growth is 146 ± 11%. In the case of `CCN(CC)CCOC(=O)C1(c2ccc([N+](=O)[O-])cc2)CCCC1` [Nitrocaramiphen hydrochloride], the parasite growth came out at 99.3 ± 34%. The same measure for `c1cc2c3c(c1)c1c(n3CCNC2)CCCC1` [WAY 629 hydrochloride]: 130 ± 4%.

In the case of `N[C@@H](C(=O)O)c1ccc(O)c(C(=O)O)c1` [(R)-3-Carboxy-4-hydroxyphenylglycine], the parasite growth was 148 ± 15%. `CCOc1cc(CC(=O)N[C@@H](CC(C)C)c2ccccc2N2CCCCC2)ccc1C(=O)O` [Repaglinide] registered a parasite growth of 150 ± 13%.

For the compound `CS(=O)(=O)c1ccc(-c2cc(Br)sc2-c2ccc(F)cc2)cc1`, the parasite growth came to 47.5 ± 14%.
